# Experimental data taken from paper PMC7862700, “An all-to-all approach to the identification of sequence-specific readers for epigenetic DNA modifications on cytosine”.
# What was measured:
# Assay in all cases: DAPPL (digital affinity profiling via proximity ligation, sequencing); 10 mM Tris-HCl pH 7.5, 50 mM NaCl, 1 mM DTT, 4% glycerol, room temperature, 30 min; GST-TFs on glutathione beads, 16-mer random dsDNA library, 0.1% formaldehyde crosslink after washing; high values mean tight binding
# Settings in all cases: protein: recombinant; tags: N-terminal GST; dsDNA, one strand shown
# [1] = target: T1, FLI1 (Homo sapiens, UniProt Q01543 1-452)
# T1 sequence: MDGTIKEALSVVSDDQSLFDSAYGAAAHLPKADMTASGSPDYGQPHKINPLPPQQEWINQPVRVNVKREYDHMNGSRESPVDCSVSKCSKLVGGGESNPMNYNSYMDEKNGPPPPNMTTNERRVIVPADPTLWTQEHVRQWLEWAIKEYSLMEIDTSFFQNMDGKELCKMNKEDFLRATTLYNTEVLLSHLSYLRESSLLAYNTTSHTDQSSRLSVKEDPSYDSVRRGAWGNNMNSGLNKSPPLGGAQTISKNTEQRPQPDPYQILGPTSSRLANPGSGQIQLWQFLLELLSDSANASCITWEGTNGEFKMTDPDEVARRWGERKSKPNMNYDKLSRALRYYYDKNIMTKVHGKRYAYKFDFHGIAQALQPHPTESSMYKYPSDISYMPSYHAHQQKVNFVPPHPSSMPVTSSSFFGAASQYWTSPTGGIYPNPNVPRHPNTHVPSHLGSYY
# Outline: (§1)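 Binding signal is given per hexamer as its read frequency for a factor divided by its frequency in the tag-only sample. GST-fused human transcription factors were expressed in yeast, captured on glutathione beads, barcoded with DNA and pooled with that sample, then incubated with 200 nmole of a 16-mer random double-stranded DNA library in Tris/NaCl/DTT/glycerol buffer for 30 min at room temperature. The pools were then washed, crosslinked, proximity-ligated, amplified by PCR and sequenced on an Illumina NextSeq500.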
# [2] = target: T2, ELK1 (Homo sapiens, UniProt P19419 1-428)
# T2 sequence: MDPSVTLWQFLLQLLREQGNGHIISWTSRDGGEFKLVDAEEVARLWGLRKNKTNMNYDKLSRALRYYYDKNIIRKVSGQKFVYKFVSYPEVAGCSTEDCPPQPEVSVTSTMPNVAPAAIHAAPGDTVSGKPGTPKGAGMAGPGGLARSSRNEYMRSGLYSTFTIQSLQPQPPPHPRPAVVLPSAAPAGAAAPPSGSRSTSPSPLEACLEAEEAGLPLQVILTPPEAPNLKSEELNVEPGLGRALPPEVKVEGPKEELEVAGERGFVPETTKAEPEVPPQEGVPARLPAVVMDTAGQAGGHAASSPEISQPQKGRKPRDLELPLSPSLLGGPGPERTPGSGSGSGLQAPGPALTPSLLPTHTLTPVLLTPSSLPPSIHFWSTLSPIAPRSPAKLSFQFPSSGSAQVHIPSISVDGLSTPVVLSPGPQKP
# Outline: as §1
# [3] = target: T3, GABPA (Homo sapiens, UniProt Q06546 1-454)
# T3 sequence: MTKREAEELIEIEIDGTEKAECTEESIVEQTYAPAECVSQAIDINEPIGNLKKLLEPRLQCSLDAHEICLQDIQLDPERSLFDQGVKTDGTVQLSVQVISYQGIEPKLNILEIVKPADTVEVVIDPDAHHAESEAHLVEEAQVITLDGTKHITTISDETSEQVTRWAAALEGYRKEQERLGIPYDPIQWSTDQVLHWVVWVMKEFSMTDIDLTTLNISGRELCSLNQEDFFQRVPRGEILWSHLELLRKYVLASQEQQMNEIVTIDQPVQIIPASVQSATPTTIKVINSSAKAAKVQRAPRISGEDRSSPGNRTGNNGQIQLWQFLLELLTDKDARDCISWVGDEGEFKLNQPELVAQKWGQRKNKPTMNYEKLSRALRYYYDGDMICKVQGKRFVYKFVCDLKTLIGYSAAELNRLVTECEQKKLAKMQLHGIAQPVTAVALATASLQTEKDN
# Outline: as §1
# [4] = target: T4, ERG (Homo sapiens, UniProt P11308 1-479)
# T4 sequence: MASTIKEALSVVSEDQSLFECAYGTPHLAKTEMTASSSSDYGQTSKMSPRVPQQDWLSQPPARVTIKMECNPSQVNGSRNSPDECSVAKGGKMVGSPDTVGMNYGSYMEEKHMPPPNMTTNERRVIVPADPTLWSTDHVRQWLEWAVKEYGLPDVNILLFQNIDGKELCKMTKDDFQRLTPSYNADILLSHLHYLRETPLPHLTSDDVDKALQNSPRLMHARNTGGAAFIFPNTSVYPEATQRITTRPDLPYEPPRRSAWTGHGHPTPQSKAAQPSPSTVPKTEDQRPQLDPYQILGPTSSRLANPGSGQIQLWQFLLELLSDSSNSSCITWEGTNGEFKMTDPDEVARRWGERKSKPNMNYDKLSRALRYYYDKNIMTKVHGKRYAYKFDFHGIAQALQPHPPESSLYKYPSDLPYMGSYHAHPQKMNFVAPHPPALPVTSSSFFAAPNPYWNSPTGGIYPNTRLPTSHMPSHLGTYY
# Outline: as §1
# [5] = target: ELF1 (Homo sapiens, UniProt P32519 1-619)
# Sequence of ELF1 (P32519 whole entry): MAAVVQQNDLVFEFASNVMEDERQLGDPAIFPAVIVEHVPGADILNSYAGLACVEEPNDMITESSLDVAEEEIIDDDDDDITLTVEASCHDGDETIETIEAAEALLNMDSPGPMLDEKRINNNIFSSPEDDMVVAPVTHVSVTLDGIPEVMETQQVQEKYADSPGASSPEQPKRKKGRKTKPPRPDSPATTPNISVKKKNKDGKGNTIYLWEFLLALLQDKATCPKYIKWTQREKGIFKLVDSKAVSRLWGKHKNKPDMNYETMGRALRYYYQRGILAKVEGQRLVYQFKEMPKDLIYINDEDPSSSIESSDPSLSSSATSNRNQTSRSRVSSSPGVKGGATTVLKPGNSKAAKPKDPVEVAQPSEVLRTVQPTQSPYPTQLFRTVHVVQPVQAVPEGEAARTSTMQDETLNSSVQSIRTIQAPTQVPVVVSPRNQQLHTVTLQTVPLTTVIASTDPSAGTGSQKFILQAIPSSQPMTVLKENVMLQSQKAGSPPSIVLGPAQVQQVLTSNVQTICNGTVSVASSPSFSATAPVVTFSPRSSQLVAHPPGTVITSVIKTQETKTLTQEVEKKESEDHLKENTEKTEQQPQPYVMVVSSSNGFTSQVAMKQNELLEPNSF
# Outline: as §1
# [6] = target: T5, EHF (Homo sapiens, UniProt Q9NZC4 1-300)
# T5 sequence: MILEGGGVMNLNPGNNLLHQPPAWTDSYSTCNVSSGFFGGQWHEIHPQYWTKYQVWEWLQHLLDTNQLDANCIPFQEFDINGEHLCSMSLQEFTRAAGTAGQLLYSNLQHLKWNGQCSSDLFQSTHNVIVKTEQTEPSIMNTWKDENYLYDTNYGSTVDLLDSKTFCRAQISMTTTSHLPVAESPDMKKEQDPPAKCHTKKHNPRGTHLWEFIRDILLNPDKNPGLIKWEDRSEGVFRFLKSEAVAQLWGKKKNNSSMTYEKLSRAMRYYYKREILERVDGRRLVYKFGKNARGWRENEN
# Outline: as §1
# [7] = target: SPI1 (Homo sapiens, UniProt P17947 1-270)
# Outline: as §1
# [8] = target: SPIB (Homo sapiens, UniProt Q01892 1-262)
# Sequence of SPIB (Q01892 whole entry): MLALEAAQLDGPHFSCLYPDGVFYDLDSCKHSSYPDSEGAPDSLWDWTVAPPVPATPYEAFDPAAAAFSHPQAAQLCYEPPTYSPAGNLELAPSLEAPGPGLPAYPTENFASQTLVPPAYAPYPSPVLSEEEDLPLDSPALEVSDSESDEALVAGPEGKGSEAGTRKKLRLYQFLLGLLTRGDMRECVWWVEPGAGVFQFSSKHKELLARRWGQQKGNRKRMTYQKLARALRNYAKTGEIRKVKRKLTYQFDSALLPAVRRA
# Outline: as §1
# [9] = target: T6, ELK3 (Homo sapiens, UniProt P41970 1-407)
# T6 sequence: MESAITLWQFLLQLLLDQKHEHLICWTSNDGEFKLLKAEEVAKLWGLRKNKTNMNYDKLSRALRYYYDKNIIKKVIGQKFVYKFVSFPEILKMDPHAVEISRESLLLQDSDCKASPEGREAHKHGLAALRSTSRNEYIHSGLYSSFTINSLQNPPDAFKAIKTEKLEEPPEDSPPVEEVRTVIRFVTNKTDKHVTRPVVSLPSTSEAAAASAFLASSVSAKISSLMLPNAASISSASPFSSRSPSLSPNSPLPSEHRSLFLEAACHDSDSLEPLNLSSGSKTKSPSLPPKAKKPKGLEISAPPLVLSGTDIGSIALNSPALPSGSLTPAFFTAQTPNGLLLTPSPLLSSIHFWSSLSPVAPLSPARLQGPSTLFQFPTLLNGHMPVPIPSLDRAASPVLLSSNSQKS
# Outline: as §1
# [10] = target: T7, FEV (Homo sapiens, UniProt Q99581 1-238)
# T7 sequence: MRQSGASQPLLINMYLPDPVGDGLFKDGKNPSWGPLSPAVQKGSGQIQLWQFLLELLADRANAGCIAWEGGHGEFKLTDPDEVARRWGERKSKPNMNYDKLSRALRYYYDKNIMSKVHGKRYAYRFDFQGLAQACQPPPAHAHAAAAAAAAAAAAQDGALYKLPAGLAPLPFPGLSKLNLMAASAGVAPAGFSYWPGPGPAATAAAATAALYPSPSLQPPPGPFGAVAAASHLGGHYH
# Outline: as §1
# [11] = target: ETV5 (Homo sapiens, UniProt P41161 1-510)
# Sequence of ETV5 (P41161 whole entry): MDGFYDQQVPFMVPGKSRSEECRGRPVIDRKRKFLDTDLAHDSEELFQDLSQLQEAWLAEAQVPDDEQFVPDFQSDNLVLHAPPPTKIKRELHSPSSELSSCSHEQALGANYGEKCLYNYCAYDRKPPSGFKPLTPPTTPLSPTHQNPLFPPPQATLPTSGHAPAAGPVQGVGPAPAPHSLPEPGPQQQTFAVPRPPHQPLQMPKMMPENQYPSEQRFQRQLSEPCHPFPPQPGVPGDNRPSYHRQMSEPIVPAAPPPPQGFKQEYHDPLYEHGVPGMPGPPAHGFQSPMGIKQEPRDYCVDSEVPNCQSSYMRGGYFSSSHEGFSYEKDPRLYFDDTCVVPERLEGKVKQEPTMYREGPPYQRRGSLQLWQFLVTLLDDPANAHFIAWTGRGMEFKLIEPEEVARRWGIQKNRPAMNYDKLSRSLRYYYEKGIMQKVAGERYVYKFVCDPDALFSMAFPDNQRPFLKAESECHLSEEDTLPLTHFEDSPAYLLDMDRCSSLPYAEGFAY
# Outline: as §1
# [12] = target: T8, SPIC (Homo sapiens, UniProt Q8N5J4 1-248)
# T8 sequence: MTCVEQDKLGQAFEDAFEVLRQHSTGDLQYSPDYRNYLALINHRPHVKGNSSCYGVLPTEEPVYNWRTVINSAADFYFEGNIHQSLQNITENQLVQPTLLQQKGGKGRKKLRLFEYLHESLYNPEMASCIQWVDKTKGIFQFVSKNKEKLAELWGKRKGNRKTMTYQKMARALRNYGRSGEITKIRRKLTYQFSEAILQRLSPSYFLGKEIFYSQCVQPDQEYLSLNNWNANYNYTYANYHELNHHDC
# Outline: as §1
# [13] = target: ELF4 (Homo sapiens, UniProt Q99607 1-663)
# Sequence of ELF4 (Q99607 whole entry): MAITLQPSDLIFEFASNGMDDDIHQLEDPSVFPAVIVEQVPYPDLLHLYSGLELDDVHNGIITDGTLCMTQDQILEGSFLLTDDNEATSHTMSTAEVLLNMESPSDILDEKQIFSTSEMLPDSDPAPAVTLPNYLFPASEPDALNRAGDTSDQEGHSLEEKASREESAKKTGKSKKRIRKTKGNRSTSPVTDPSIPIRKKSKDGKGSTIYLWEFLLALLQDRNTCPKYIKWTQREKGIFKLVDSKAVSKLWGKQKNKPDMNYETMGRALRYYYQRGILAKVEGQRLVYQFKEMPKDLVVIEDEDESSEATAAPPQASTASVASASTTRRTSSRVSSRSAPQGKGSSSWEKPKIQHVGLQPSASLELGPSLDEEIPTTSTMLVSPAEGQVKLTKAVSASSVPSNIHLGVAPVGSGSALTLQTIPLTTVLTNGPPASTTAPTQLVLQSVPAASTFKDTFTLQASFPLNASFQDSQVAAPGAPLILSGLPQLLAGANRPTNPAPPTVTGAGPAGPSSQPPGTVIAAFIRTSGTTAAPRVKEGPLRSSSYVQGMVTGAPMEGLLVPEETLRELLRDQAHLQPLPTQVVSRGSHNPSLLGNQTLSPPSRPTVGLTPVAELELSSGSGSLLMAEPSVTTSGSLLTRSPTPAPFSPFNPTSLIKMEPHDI
# Outline: as §1
# [14] = target: ETV1 (Homo sapiens, UniProt P50549 1-477)
# Sequence of ETV1 (P50549 whole entry): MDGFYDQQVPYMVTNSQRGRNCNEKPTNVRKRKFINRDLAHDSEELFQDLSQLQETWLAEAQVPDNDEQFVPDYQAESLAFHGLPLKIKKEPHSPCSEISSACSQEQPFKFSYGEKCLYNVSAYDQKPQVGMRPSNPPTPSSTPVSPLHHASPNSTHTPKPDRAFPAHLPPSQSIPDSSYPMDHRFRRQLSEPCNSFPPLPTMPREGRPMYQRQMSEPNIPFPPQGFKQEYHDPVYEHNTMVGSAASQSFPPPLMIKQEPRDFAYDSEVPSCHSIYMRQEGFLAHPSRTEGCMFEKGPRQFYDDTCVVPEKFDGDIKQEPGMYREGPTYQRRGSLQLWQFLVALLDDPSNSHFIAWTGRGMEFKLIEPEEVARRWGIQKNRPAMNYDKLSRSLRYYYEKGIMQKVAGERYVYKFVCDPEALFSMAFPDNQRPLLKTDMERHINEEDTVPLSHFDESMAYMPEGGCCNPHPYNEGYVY
# Outline: as §1
# [15] = target: T9, ERF (Homo sapiens, UniProt P50548 1-548)
# T9 sequence: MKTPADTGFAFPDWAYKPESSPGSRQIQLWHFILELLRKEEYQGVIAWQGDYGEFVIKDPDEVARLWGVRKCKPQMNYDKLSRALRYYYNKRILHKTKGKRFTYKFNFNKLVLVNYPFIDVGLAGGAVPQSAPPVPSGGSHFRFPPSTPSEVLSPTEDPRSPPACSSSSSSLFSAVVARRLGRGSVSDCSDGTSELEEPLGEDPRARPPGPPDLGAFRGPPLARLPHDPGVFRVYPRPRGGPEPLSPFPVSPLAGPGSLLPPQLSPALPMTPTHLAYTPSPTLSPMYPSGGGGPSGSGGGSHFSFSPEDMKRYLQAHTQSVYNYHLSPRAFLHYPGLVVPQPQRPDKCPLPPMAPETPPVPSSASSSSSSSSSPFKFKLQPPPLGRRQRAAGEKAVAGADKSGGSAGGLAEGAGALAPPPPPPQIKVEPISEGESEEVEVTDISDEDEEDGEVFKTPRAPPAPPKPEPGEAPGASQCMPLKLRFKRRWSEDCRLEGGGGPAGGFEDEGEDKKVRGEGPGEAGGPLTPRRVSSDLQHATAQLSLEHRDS
# Outline: as §1
# [16] = target: T10, ETS2 (Homo sapiens, UniProt P15036 1-469)
# T10 sequence: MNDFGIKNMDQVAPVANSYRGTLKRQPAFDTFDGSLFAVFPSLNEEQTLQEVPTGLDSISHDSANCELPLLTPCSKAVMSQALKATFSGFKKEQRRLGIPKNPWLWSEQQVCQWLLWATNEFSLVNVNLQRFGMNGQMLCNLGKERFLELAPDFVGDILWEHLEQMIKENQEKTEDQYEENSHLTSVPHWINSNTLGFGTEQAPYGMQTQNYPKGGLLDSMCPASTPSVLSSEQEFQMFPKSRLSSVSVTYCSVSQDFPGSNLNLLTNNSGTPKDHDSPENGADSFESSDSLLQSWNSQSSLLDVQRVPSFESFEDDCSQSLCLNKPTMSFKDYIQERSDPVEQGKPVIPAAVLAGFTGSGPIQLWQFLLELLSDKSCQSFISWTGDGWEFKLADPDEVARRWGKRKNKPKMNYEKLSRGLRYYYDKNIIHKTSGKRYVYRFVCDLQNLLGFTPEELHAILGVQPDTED
# Outline: as §1
# [17] = target: T11, ELF5 (Homo sapiens, UniProt Q9UKW6-2 1-255)
# T11 sequence: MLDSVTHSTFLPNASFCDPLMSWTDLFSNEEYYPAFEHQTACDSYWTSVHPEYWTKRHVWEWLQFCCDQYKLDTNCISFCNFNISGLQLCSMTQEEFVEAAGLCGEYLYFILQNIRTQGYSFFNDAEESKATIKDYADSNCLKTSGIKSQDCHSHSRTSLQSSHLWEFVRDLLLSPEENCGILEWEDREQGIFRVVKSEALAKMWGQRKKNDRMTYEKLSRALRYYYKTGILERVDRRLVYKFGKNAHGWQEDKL
# Outline: as §1
# [18] = target: T12, ETV3 (Homo sapiens, UniProt P41162-2 1-143)
# T12 sequence: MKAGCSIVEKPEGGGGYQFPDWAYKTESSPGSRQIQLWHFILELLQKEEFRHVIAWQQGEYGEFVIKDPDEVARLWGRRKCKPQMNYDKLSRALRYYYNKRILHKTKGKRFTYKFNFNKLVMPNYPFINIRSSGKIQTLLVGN
# Outline: as §1
# [19] = target: ETV6 (Homo sapiens, UniProt P41212 1-452)
# Sequence of ETV6 (P41212 whole entry): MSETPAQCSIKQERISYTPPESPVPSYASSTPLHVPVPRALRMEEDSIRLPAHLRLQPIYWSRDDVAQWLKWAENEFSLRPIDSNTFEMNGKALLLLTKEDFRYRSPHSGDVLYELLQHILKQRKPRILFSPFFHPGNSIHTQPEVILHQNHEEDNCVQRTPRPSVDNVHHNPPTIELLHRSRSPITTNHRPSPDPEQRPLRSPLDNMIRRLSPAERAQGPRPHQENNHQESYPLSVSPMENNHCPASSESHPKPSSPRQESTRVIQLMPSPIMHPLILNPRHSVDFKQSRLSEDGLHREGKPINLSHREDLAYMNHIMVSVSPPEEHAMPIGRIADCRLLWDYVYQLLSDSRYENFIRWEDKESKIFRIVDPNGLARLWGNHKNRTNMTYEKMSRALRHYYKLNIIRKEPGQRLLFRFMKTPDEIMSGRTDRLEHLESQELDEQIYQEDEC
# Outline: as §1
sequence,measurement,setting,value
ATGCCG,binding signal,[1],"1.12 fold enrichment (6-mer frequency, TF over GST control)"
same,binding signal,[2],"1.13 fold enrichment (6-mer frequency, TF over GST control)"
same,binding signal,[3],"1.09 fold enrichment (6-mer frequency, TF over GST control)"
same,binding signal,[4],"1.12 fold enrichment (6-mer frequency, TF over GST control)"
same,binding signal,[5],"1.09 fold enrichment (6-mer frequency, TF over GST control)"
same,binding signal,[6],"1.16 fold enrichment (6-mer frequency, TF over GST control)"
same,binding signal,[7],"1.13 fold enrichment (6-mer frequency, TF over GST control)"
same,binding signal,[8],"1.17 fold enrichment (6-mer frequency, TF over GST control)"
same,binding signal,[9],"1.07 fold enrichment (6-mer frequency, TF over GST control)"
same,binding signal,[10],"1.16 fold enrichment (6-mer frequency, TF over GST control)"
same,binding signal,[11],"1.15 fold enrichment (6-mer frequency, TF over GST control)"
same,binding signal,[12],"1.17 fold enrichment (6-mer frequency, TF over GST control)"
same,binding signal,[13],"1.19 fold enrichment (6-mer frequency, TF over GST control)"
same,binding signal,[14],"1.11 fold enrichment (6-mer frequency, TF over GST control)"
same,binding signal,[15],"1.01 fold enrichment (6-mer frequency, TF over GST control)"
same,binding signal,[16],"1.08 fold enrichment (6-mer frequency, TF over GST control)"
same,binding signal,[17],"1.13 fold enrichment (6-mer frequency, TF over GST control)"
same,binding signal,[18],"1.24 fold enrichment (6-mer frequency, TF over GST control)"
same,binding signal,[19],"1.15 fold enrichment (6-mer frequency, TF over GST control)"
